“And” between values parts separate entries of the source, which are not always exact repeats. Equal entries are not always repeated. Records with an inconclusive call do not appear. The source made the active and inactive calls. How the source made its calls: active means hit-call score of the fitted dose curve at least 0.9, where 1 is the maximum; inconclusive means response in the unintended direction; inactive means score below 0.9.
test: TOX21_p53_BLA_p4_viability: Viability Assessment in the Tox21 HCT-116 p53 Agonism Beta-lactamase Assay, Phase 4 (AID 2283597);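 further: hits lower the luminescence signal meaning cytotoxicity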
How it was run: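 Cells plated, 5 h pre-incubation; DMSO compounds pinned (217-fold dilution); 16 h, 37C/5% CO2; CCF4-AM 2 h RT; CellTiter-Glo 30 min RT; luminescence read.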

For CCOc1ccc(N)cc1, which outcome is on record?
The outcome was “inactive”.

Which AC50 does the source give for CC(C)CC(C)(c1ccc(O)cc1)c1ccc(O)cc1 here?
Its AC50 is 18.6 µM (active) and 46.2 µM (active).

With N#CS as the molecule, how does the outcome read?
The outcome was “inactive”.

For CCN(CC)C(=O)C(Cl)=C(C)OP(=O)(OC)OC, which outcome is on record?
Its outcome is “inactive”.

With Cl[C@H]1OCCO[C@@H]1Cl as the molecule, how does the outcome read?
Its outcome is “inactive”.

For O=C(CBr)c1ccc(O)cc1, which outcome is on record?
Its outcome is “inactive”.

Which AC50 does the source give for O=S1OC[C@@H]2[C@H](CO1)[C@]1(Cl)C(Cl)=C(Cl)[C@@]2(Cl)C1(Cl)Cl (some centres not stated) here?
The AC50 was 83.6 µM (active).

Which outcome does the source give for CCOC(=O)OC1=C(c2cc(C)ccc2C)C(=O)NC12CCC(OC)CC2 (configuration not stated) here?
Its outcome is “inactive”.

For Cc1cc(-c2cc(C)c(N)c(C)c2)cc(C)c1N, which outcome is on record?
The outcome was “inactive”.

For O=C(O)CC(O)(CC(=O)O)C(=O)O, which outcome is on record?
The outcome was “inactive”.

Which outcome does the source give for COP(=S)(OC)Oc1cc(Cl)c(I)cc1Cl here?
Its outcome is “inactive”.

For CCOc1cc(C=O)ccc1O, which outcome is on record?
Its outcome is “inactive”.

With C#C[C@]1(O)CC[C@H]2[C@@H]3CCC4=CC(=O)CC[C@]4(C)[C@H]3CC[C@@]21C as the molecule, how does the outcome read?
Its outcome is “inactive”.

Which outcome does the source give for CCOP(=O)(OCC)OC(=CCl)c1ccc(Cl)cc1Cl here?
The outcome was “inactive”.

With Nc1ccc(-c2ccccc2)cc1 as the molecule, how does the outcome read?
Its outcome is “inactive”.

For CCOP(=S)(OCC)O/N=C(\C#N)c1ccccc1, which outcome is on record?
Its outcome is “inactive”.

With O=[N+]([O-])c1cccc2ccccc12 as the molecule, how does the outcome read?
The outcome was “inactive”.
